Test results as given in PubChem BioAssay (EPA / NIEHS).
The source made the active and inactive calls. The calls were made as follows: active = hit-call score of the fitted dose curve at least 0.9, where 1 is the maximum; inactive = score below 0.9.

Test: IUF_NPC1a_proliferation_area_72hr: Leibniz Research Institute for Environmental Medicine (IUF) 72-hour Neural Progenitor Cell Proliferation Area Assay (NPC1a) (AID 2284208)
Summary of the method: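 Spheres of 0.3 mm are plated singly in growth-factor medium and exposed from day 0. After three days at 37C and 5% CO2, sphere area is measured by phase contrast imaging, with activity referenced to DMSO.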

Structure (SMILES) | outcome
OC[C@@H](O)[C@@H](O)[C@H](O)[C@H](O)CO | inactive
C[Si]1(C)O[Si](C)(C)O[Si](C)(C)O[Si](C)(C)O1 | inactive
CC(=O)Oc1ccccc1C(=O)O | inactive

Test: IUF_NPC1_viability_72hr: Viability Assessment at 72 hours in the Leibniz Research Institute for Environmental Medicine (IUF) Neural Progenitor Cell Proliferation Assay (NPC1) (AID 2284209)
Description: IUF_NPC1 is a cell-based, multiplexed assay that uses hNPC, a human primary neural progenitor cells, with measurements taken at 72 hours after chemical dosing in a 96-well plate. Human neural progenitor cells (hNPC) are generated from human fetal brain cortex at gestational week (GW) 16-19. Grown in suspension culture and under proliferative conditions (proliferation media and growth factors), these cells represent neural progenitor cell proliferation. In the NPC1 assay, hNPC's are exposed to the test compound for 72h. Cell proliferation is assessed as an increase in sphere area using automated phase contrast imaging and as incorporation of Bromodeoxyuridine (BrdU) during DNA synthesis using a luminescence-based cell proliferation ELISA. In parallel, the cell viability is assessed using an alamar blue viability assay and the cytotoxicity using a lactate dehydrogenase dependent membrane integrity assay.IUF_NPC1_viability_72hr is one of 4 assay components measured from the IUF_NPC1 assay. It is designed to measure cell viability assessed as mitochondria-dependent reduction of resazurin to resorufin using the alamar blue cell viability assay. Viability is measured as a fluorescence signal (relative fluorescence unit) in a multiplate reader. Data from the IUF_NPC1_viability component was analyzed at the endpoint IUF_NPC1_viability in the positive analysis fitting direction relative to DMSO as the negative control and baseline of activity. Using a type of viability reporter, gain or loss-of-signal activity can be used to understand viability effects.
After the cell expansion period, the cells are cultured for up to four weeks in which they are passaged every week. Between one to three days after passaging, depending on the size chosen for passaging, spheres at a size of 0.3 mm are used in the assay. For the assessment of neural progenitor cell proliferation, the spheres are plated in poly-Hema coated 96-well U-bottom plates filled with proliferation medium containing growth factors (EGF and FGF). One 0.25 - 0.35 mm big sphere is plated in the middle of each well. […]

Structure (SMILES) | outcome
OC[C@@H](O)[C@@H](O)[C@H](O)[C@H](O)CO | inactive
C[Si]1(C)O[Si](C)(C)O[Si](C)(C)O[Si](C)(C)O1 | inactive
CC(=O)Oc1ccccc1C(=O)O | inactive

Test: CCTE_Mundy_HCI_Cortical_Synap_Neur_Matur_NeuriteSpotCountPerNeuriteLength: CCTE's Synaptogenesis and Neurite Maturation Assay in rat cortical cells for Neurite Spot Count per Neurite Length, Mundy Lab (AID 2284210)
Summary of the method: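 Read-out: synaptophysin puncta counted along MAP2-stained neurites, normalised to neurite length, by automated high-content imaging. Rat cortical cells; AraC DIV 5; chemical dosing DIV 7; termination DIV 12. DMSO baseline.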

Structure (SMILES) | outcome
OC[C@@H](O)[C@@H](O)[C@H](O)[C@H](O)CO | inactive
CCCc1cc(=O)[nH]c(=S)[nH]1 | inactive
C[Si]1(C)O[Si](C)(C)O[Si](C)(C)O[Si](C)(C)O1 | inactive
O=c1[nH]cc(F)c(=O)[nH]1 | inactive
CC(=O)Oc1ccccc1C(=O)O | inactive

Test: CCTE_Mundy_HCI_Cortical_Synap_Neur_Matur_BPCount: CCTE's Synaptogenesis and Neurite Maturation Assay in rat cortical cells for Branch Point Count, Mundy Lab (AID 2284211)
Summary of the method: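 In this multiplexed morphology assay, cortical cells from rat receive chemicals at DIV 7 and are fixed at DIV 12, then immunostained and imaged; branch points are counted, with DMSO as baseline.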

Structure (SMILES) | outcome
OC[C@@H](O)[C@@H](O)[C@H](O)[C@H](O)CO | inactive
C[Si]1(C)O[Si](C)(C)O[Si](C)(C)O[Si](C)(C)O1 | inactive
CC(=O)Oc1ccccc1C(=O)O | inactive

Test: CCTE_Mundy_HCI_Cortical_NOG_NeuriteCount: CCTE's Neurite Outgrowth Assay in rat cortical cells for Neurite Count, Mundy Lab (AID 2284212);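 also: cells fixed about two days after chemical exposure began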
Summary of the method: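 Rat cortical primary cells; compound added 2 h post-plating, 1/10 dilution of working solution. Anti-betaIII-tubulin/AF488 ICC; ArrayScan neurite count vs DMSO.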

Structure (SMILES) | outcome
OC[C@@H](O)[C@@H](O)[C@H](O)[C@H](O)CO | inactive
C[Si]1(C)O[Si](C)(C)O[Si](C)(C)O[Si](C)(C)O1 | inactive
CC(=O)Oc1ccccc1C(=O)O | inactive

Test: CCTE_Mundy_HCI_Cortical_NOG_NeuriteLength: CCTE's Neurite Outgrowth Assay in rat cortical cells for Neurite Length, Mundy Lab (AID 2284213)
Summary of the method: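 First, rat primary cortical cells were plated and, 2 h later, given test chemical as a 1/10 dilution. Finally, βIII-tubulin immunostaining enabled automated imaging of neurite length.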

Structure (SMILES) | outcome
OC[C@@H](O)[C@@H](O)[C@H](O)[C@H](O)CO | inactive
CCCc1cc(=O)[nH]c(=S)[nH]1 | inactive
C[Si]1(C)O[Si](C)(C)O[Si](C)(C)O[Si](C)(C)O1 | inactive
O=c1[nH]cc(F)c(=O)[nH]1 | inactive
CC(=O)Oc1ccccc1C(=O)O | inactive

Test: CCTE_Mundy_HCI_Cortical_Synap_Neur_Matur_NeuriteLength: CCTE's Synaptogenesis and Neurite Maturation Assay in rat cortical cells for Neurite Length, Mundy Lab (AID 2284214)
Description: CCTE_Mundy_HCI_Cortical_Synap&Neurite_Matur is a multiplexed, cell-based-readout assay that uses rat primary cortical cells with measurements taken at 288.33 hours after chemical dosing in a microplate: 96-well plate.CCTE_Mundy_HCI_Cortical_Synap_Neur_Matur_NeuriteLength is one of eight components of the CCTE_Mundy_HCI_Cortical_Synap&Neurite_Matur assay. It measures synaptogenesis and neurite maturation related to neurite length using High Content Imaging of fluorescently labelled markers.[…] Using a type of morphology reporter, loss -of-signal activity can be used to understand developmental effects.
Cells are plated onto 96 well plates and allowed 2 hr for attachment to the substrate. At days in vitro (DIV) 5, Cytosine Arabinoside (AraC) is added to arrest glial cell growth. Chemicals are dosed and a media change is performed at DIV 7 of differentiation and is continued through DIV 12 when the experiment is terminated. Cells are fixed with […] and Hoechst Dye. Cells are stained using Millipore Mouse anti-MAP2MAB3418 (1:800) and Millipore Rabbit anti-Synaptophysinsc-1750 (1:250) primary antibodies and Alexa Fluor-488 goat anti-mouse and AlexaFluor-546 goat anti-rabbit secondary antibodies to label neuronal cell nuclei, synapses and neurites. A Cellomics ArrayScan VTi HCS Reader is used for automated image acquisition and analysis of neurite outgrowth.

Structure (SMILES) | outcome
OC[C@@H](O)[C@@H](O)[C@H](O)[C@H](O)CO | inactive
CCCc1cc(=O)[nH]c(=S)[nH]1 | inactive
C[Si]1(C)O[Si](C)(C)O[Si](C)(C)O[Si](C)(C)O1 | inactive
O=c1[nH]cc(F)c(=O)[nH]1 | inactive
CC(=O)Oc1ccccc1C(=O)O | inactive

Test: CCTE_Mundy_HCI_Cortical_Synap_Neur_Matur_NeuriteSpotCountPerNeuron: CCTE's Synaptogenesis and Neurite Maturation Assay in rat cortical cells for Neurite Spot Count per Neuron Count, Mundy Lab (AID 2284215)
Summary of the method: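 Rat cortical primary cultures; AraC DIV 5 to arrest glia; dosing + media change DIV 7; fixed DIV 12. Anti-MAP2/anti-synaptophysin, Hoechst nuclei; HCI puncta count per neuron, positive fitting direction vs DMSO.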

Structure (SMILES) | outcome
OC[C@@H](O)[C@@H](O)[C@H](O)[C@H](O)CO | inactive
CCCc1cc(=O)[nH]c(=S)[nH]1 | inactive
C[Si]1(C)O[Si](C)(C)O[Si](C)(C)O[Si](C)(C)O1 | inactive
O=c1[nH]cc(F)c(=O)[nH]1 | inactive
CC(=O)Oc1ccccc1C(=O)O | inactive
